Screening data as filed in PubChem BioAssay.
Sm TGR block – qHTS Assay for the Inhibitors of Schistosoma Mansoni Peroxiredoxins; Schistosoma mansoni thioredoxin glutathione reductase (TGR), Q962Y6; Potency, µM (series often up to 114 µM), usual class: inhibitors; purified TGR, DTNB reduction, TNB absorbance 405 nm; hit rate 3% among 360,000; further: nearly all actives have a fitted effect of over 60% in size
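TGR 20 nM + NADPH 100 uM (dispensed conc.), cpd preinc 15 min RT; start with NADPH (500 uM addition) then DTNB (15 mM addition). Kinetic TNB absorbance, 405 nm filter. Four-parameter Hill fit across titration.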
FMDV inh – High Throughput Screening for Foot and Mouth Disease Virus Antivirals | FMDV antiviral cell-based qHTS | Potency, µM (doses to about 57.9 µM), usual class: inhibitors | hit rate 1.2% among 410,000; calls by dose curve; tested in HEK293T cells; further: read-out not given here; nearly all actives have a fitted effect of over 45% in size
AmpC detergent – qHTS Inhibitors of AmpC Beta-Lactamase (assay with detergent); P00811; AmpC hydrolysis of nitrocefin, absorbance 480 nm, 0.01% Triton; Potency, µM (highest dose often 114 µM), hits mostly inhibitors; hit rate 0.041% among 370,000; further: nearly all actives have a fitted effect of over 25% in size
Target sequence (P00811 whole entry, looked up): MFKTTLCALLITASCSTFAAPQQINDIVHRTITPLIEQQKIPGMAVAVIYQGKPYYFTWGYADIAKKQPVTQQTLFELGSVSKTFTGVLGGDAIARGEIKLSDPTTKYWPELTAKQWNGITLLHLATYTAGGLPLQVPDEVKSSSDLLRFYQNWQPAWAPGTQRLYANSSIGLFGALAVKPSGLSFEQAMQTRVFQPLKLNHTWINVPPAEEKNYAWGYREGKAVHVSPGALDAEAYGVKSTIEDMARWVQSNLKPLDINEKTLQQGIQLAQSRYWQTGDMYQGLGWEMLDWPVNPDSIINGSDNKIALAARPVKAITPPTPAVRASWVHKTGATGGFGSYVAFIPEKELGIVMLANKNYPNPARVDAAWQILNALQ
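AmpC (5.3 nM in the dispensed reagent) in 20 mM phosphate pH 7.0 with 0.01% (detergent screen) or 0.0001% Triton X-100 was preincubated with compounds for 15 min at room temperature. Nitrocefin was then added from an 800 uM solution, and hydrolysis was followed at 480 nm.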
AmpC no deterg – qHTS Inhibitors of AmpC Beta-Lactamase (assay without detergent). P00811. hit rate 0.52% among 330,000. AmpC nitrocefin hydrolysis, absorbance 480 nm, 0.0001% Triton. Potency, µM (highest dose often 57.1 µM), hits mostly inhibitors. AID 485341, 2010; further: nearly all actives have a fitted effect of over 20% in size
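20 mM phosphate pH 7.0 + 0.01% (detergent screen) or 0.0001% Triton X-100; 5.3 nM AmpC reagent; cpd preinc 15 min RT; nitrocefin (800 uM stock) to start; A480 q20 s × 4 min; Activity was normalised to no-enzyme and no-compound control wells.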
AMA1 RON2 block – qHTS for Inhibitors of AMA1-RON; Towards Development of Antimalarial Drug Lead: Primary Screen. Plasmodium falciparum AMA1 (3D7) - RON2 peptide interaction. AlphaScreen AMA1-biotinylated RON2 peptide binding. Potency, µM (titrated, usually from 58.2 µM), most hits filed as inhibitors. hit rate 0.2% among 360,000. AID 720542, 2013; further: nearly all actives have a fitted effect of over 45% in size
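AMA1 (3D7) with his tag at 25 nM final met compounds first, then biotinylated RON2 peptide at 25 nM; detection used donor plus acceptor beads, 10 µg/mL apiece, read by AlphaScreen after 30 min at room temperature.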
Numbers stand for hits; – = inactive; ? = inconclusive; · = no result given; ! = not confirmed by another sample; [ ] = another dose, or the depositor's remark. The list is not random: actives were taken first. Their share in the collection is about 4.1%. Unless noted, the call rests on the fitted dose curve; in most records, active means well fitted curve in the direction sought with a large enough effect; inconclusive means small, poorly fitted or top-dose-only effect, or another doubt; inactive means no such curve, though single readings can be large; an effect the other way counts as inactive or inconclusive.

SMILES | Sm TGR block | FMDV inh | AmpC detergent | AmpC no deterg | AMA1 RON2 block
O=C1CC(N2CCC(c3nc4ccccc4o3)CC2)C(=O)N1Cc1cccs1 (centres undefined) | 50.1µM | – | ? | – | –
C#CCN1C(C)=C(C(=O)CCO)[C@@H](c2cccc(-n3oo3)c2)C(C(=O)OC)=C1C | · | – | · | · | ·
NC(=O)N/N=C/C=C/c1ccccc1 | · | – | – | – | –
Cc1ccc2c3c1C(=O)C(=O)N3C(C)(C)CC2C (centres undefined) | – | · | – | – | –
CCCCC#Cc1ccc(C(=O)NNC(=O)Nc2cc(Cl)cc(Cl)c2)o1 | – | – | – | 14µM | –
C=CCC(O)(CCN1CCCCC1)c1ccccc1 (centres undefined) | 25.1µM | – | – | – | –
Cc1cc(C)c([N+](=O)[O-])cc1-c1ccc(/C=N/c2c(-c3ccco3)nc3ccccn23)o1 | 39.8µM | – | – | – | ?
O=C1NC(=S)NC(=O)C1=Cc1c(Cl)cccc1Cl | · | 20µM | · | · | –
Cc1ccccc1C1(CC(=O)N2CCCC(C)C2)CC(=O)N(Cc2cccnc2)C1=O (centres undefined) | · | – | · | · | ·
O=C(Nc1ccc2nc3n(c(=O)c2c1)CCCC3)c1cc([N+](=O)[O-])ccc1F | – | 20µM | – | – | –
CCN(Cc1ccccc1)C(=O)Cn1cc2c(n1)CCCC2 | – | – | – | 4.5µM | –
COc1ccc(N2CSC3=C(C#N)C(c4ccc(OC)c(OC)c4)CC(=O)N3C2)c(OC)c1 (centres undefined) | 7.94µM | – | ? | – | –
COc1ccc(C(=O)/C=C/C(=O)N(Cc2ccccc2)C(C(=O)NC2CCCCC2)c2ccncc2)c(O)c1 (centres undefined) | – | – | – | – | –
N#C/C(=C\c1ccc(O)c(O)c1)S(=O)(=O)c1ccccc1 | 44.7µM | – | – | – | –
Cc1cc(C(=O)NCc2ccc3c(c2)OCO3)ccc1[N+](=O)[O-] | – | – | – | – | –
O=C1/C(=C/c2cccnc2)Oc2cc(OS(=O)(=O)c3ccc(F)cc3)ccc21 | – | 22.4µM | – | – | –
COc1ccc(C=C2C(=O)NC(=S)NC2=O)cc1 | · | ? | · | · | –
Oc1cccc(Nc2ncnc3sc4c(c23)CCCC4)c1 | – | – | – | · | ·
O=C(C=Cc1ccc2c(c1)OCO2)c1ccccc1 | · | – | · | · | –
Cc1ccc(C)c(NC(=O)CN2C(=O)CSc3nc(C)cc(C)c32)c1 | – | – | – | · | ·
COc1ccccc1/C=c1\sc2nc(-c3ccccc3OC)nn2c1=O | – | – | – | – | –
Cn1nnnc1Sc1ncnc2scc(-c3cccs3)c12 | 3.5µM | 22µM | – | – | ·
Cn1c(=O)n(C)c2cc(NC(=O)CCl)ccc21 | 18µM | ? | ? | – | –
CCOc1ccc(/C=C2\NC(=S)NC2=O)cc1 | – | – | – | – | –
CCOC(=O)C1=C(O)c2ccccc2C(=O)/C1=C\c1ccc(C)cc1 | 3.55µM | 28.2µM | – | – | ?
SMILES | Sm TGR block | FMDV inh | AmpC detergent | AmpC no deterg | AMA1 RON2 block
CCN(CC)c1ccc2c(C)c(Cl)c(=O)oc2c1 | – | – | – | – | –
Cn1nnnc1Sc1ncnc2scc(-c3ccc(-c4ccccc4)cc3)c12 | · | ? | · | – | ·
O=S(=O)(c1ccc(Br)cc1)c1cnc2ccccc2n1 | 14µM | ? | – | – | –
C=C1C(=O)O[C@@H]2[C@H]3O[C@]3(C)CC/C=C(\C)CC[C@@H]12 | · | 31.6µM! | · | · | –
Cc1ccc(OCC(=O)Nc2nnc(SCc3cc(=O)c4ccccc4[nH]3)s2)cc1 | – | – | – | · | ·
COc1cc(N2CCC(O)CC2)ccc1Nc1nnc(Cl)c(Nc2ccccc2S(C)(=O)=O)n1 | · | 20µM | · | · | –
Cc1c(C)c2c(OCC(=O)NCC(C)C)cc3c(c2oc1=O)CCC(C)(C)O3 | – | 17.8µM | – | – | –
CCN(CC)CCN(C(=O)c1cccc(N2C(=O)CCC2=O)c1)c1nc2cc3c(cc2s1)OCO3 | – | – | – | – | –
Cc1c(C(=O)NCC2CCCN(C)C2)cnn1-c1ncc2c(n1)-c1ccccc1CCC2 (centres undefined) | · | – | · | · | ·
Cc1cccc(-c2ccc3ncnc(NCc4cccs4)c3c2)c1 | – | 25.1µM | – | – | ·
COc1ccc(C(C)=O)cc1COc1cccnc1[N+](=O)[O-] | ? | – | ? | – | –
O=C(CSc1ccc2nnc(-c3ccccc3)n2n1)NCc1ccco1 | 45µM | – | – | ? | –
COc1cc(CCNC(C)=O)c(C(=O)/C=C/c2cccc(OC)c2OC)cc1OC | · | – | · | · | ·
CCOC(=O)N1CCN(c2ncc3c(n2)CC(c2ccccc2O)CC3=O)CC1 (centres undefined) | – | 22µM | – | · | ·
Clc1cccc(N2CCN(Cc3nc(-c4ccccc4)no3)CC2)c1 | – | – | ? | 10µM | –
COc1cc(=O)n2c(c1C(=O)N(C)Cc1nonc1C)CCN(C(=O)c1ccc(C)c(C)c1)CC2 | · | – | · | · | ·
CC1=C(C(=O)Nc2cccnc2)C(c2ccccc2)n2nc(SCc3ccccc3Cl)nc2N1 (centres undefined) | – | – | – | · | ·
COc1cc(=O)n2c(c1C(=O)NCc1nonc1C)CCN(Cc1c[nH]c3ccccc13)CC2 | · | – | · | · | ·
Cc1nc(SCC(=O)N2CCN(c3ccccc3)CC2)c2oc3ccccc3c2n1 | – | 25.1µM | – | – | –
CN1c2ccc([N+](=O)[O-])cc2CC2(C(=O)NC(=O)N(c3ccccc3)C2=O)C1c1ccccc1 (centres undefined) | – | ? | – | – | –
Cc1csc(NC(=O)C2CC(=O)N(Cc3ccco3)C2)n1 (centres undefined) | 44.7µM | – | – | – | –
COc1cc(-c2nc3ccccn3c2/N=C/c2cc(OC)c(O)cc2Cl)ccc1O | 25.1µM | – | – | – | –
CC(=O)Nc1cc(NC(C)=O)cc(-c2nc3ccccc3[nH]2)c1 | – | 39.8µM | – | – | –
O=C(NCC1Cc2cc(F)cc(-c3cccnc3)c2O1)c1cnn(-c2ccccc2)c1 (centres undefined) | · | – | · | · | ·
COc1ccc(-c2cc(C(=O)Oc3cccc(C)c3C)c3ccccc3n2)cc1 | – | – | – | · | ·
O=C(CCS(=O)(=O)c1ccccc1)N(CCCN1CCOCC1)c1nc2ccccc2s1 | 2.51µM | – | – | – | –
